TDP1 inh – inhibitors of human tyrosyl-DNA phosphodiesterase TDP1; AID 485290; Potency, µM (highest dose often 130 µM), without a hit: at the highest dose activity change, negative = inhibition, most hits filed as inhibitors; recombinant TDP1, AlphaScreen DNA substrate cleavage; Q9NUW8; 0.28% of 350,000 active; further: nearly all actives have a fitted effect of over 40% in size
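E. coli-derived human Tdp1, 1 nM final. Cpd preinc 15 min RT; substrate 15 nM final, 5 min RT; AS bead mix 10 ug/ml final, 10 min RT. Signal loss = tyrosine-FITC cleavage. No-enzyme wells = max signal.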
VP16 counter – inhibits Gal4-VP16 luciferase reporter, ROR gamma counter-screen. Drosophila S2 Gal4-VP16 UAS-luciferase, luminescence, 20 h. Potency, µM (highest dose often 53.6 µM), for the others: at the highest dose activity, negative = inhibition, hits mostly inhibitors. 3.5% of 310,000 active;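 further: Gal4-VP16 expression switched on by copper sulfate through the metallothionein promoter; nearly all actives have a fitted effect of over 50% in size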
TDP1 cell CPT – growth inhibition of DT40 Tdp1-/-;hTDP1 cells with camptothecin (screen for TDP1 inhibitors) | chicken DT40 Tdp1-/-;hTDP1 cells + 20 nM CPT, ATP luminescence, 48 h | Potency, µM (doses to about 46.2 µM), for inactives: at the highest dose activity change, negative = growth inhibition, most hits filed as inhibitors | 12% of 420,000 active | AID 686979; further: nearly all actives have a fitted effect of over 55% in size
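Chicken DT40 Tdp1-/- cells stably complemented with human TDP1 were seeded at 400 cells/well in medium containing 20 nM camptothecin, exposed to pin-transferred compounds, and grown at 37 °C for at least 48 hr. Viability was read as ATP luminescence.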
DT40 TDP1 no CPT – qHTS for Inhibitors of human tyrosyl-DNA phosphodiesterase 1 (TDP1): qHTS in cells in absence of CPT; DT40 Tdp1-/- hTDP1 cells, no CPT, ATP luminescence, 48 h; Potency, µM (top dose mostly 46.2 µM), for inactives: at the top dose activity change, negative = growth inhibition, most hits filed as inhibitors; 15% of 420,000 active; further: nearly all actives have a fitted effect of over 55% in size
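A cellular qHTS used chicken DT40 cells lacking endogenous Tdp1 but carrying stably transfected human TDP1. Compounds were applied without camptothecin, and cell growth kinetics were judged by ATP-dependent luminescence after ≥48 hr.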
RORg inh – blocks mouse ROR gamma transcriptional activity; P51450; Drosophila S2 Gal4-RORgamma UAS-luciferase reporter, 20 h; Potency, µM (highest dose often 53.6 µM), inactives show at the top dose activity change, negative = inhibition, most hits filed as inhibitors; 5.4% of 310,000 active; further: nearly all actives have a fitted effect of over 60% in size
Target sequence (P51450 whole entry, looked up, the tested form may be a part): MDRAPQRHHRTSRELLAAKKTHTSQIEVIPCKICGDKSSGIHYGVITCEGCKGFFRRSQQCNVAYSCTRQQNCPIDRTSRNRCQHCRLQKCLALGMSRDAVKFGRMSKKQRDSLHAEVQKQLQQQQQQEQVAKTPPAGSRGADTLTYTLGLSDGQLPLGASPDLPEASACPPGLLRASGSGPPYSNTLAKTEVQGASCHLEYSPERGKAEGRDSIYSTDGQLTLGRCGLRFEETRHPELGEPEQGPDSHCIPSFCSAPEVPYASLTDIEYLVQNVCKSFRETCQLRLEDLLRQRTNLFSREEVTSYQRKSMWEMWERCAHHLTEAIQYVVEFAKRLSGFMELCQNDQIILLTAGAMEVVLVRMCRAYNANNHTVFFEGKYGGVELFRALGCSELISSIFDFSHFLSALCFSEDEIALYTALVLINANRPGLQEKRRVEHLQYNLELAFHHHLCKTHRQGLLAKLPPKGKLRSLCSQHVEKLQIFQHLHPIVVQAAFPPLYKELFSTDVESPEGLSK
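Schneider cells (Drosophila), stable Gal4 DBD–ROR gamma + UAS-luc; 1 hr cmpd preincubation; Cu2+ induction 700 uM final; 20 hr ambient; luminescence.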
* marks the source's active call; other numbers are inactive results; ? = inconclusive; . = not tested or not shown; [ ] = dose if it differs, or a comment. An excerpt weighted towards active compounds, which were near 19% of everything screened. The call rests on the fitted dose curve; in most records, active means well fitted curve in the direction sought with a large enough effect; inconclusive means small, poorly fitted or top-dose-only effect, or another doubt; inactive means no such curve, though single readings can be large; an effect the other way counts as inactive or inconclusive. On the % scale 0 is the no-effect control and ±100 the full control effect; potency means the concentration at half of the fitted maximal effect.

SMILES | TDP1 inh | VP16 counter | TDP1 cell CPT | DT40 TDP1 no CPT | RORg inh
CCC(=O)n1nc(-c2ccc(Cl)cc2)nc1SC | -2% | -13% | -5% | -6% | 21%
COc1ccc(-c2ccc(C3C4C=CCC(C)C4C(=O)N3Cc3ccccc3)c(F)c2)cc1 (stereo not given) | 8% | -3% | . | . | 15%
N#C/C(=C\c1cccs1)C(=O)NCc1cccnc1 | 3% | 20% | -6% | 13% | ?
COc1ccc(-c2[nH]c(-c3cccc(OC)c3)nc2SCC(=O)NC2CCCC2)cc1 | 12% | -12% | 21µM* | 23µM* | ?
CC(C)(C)NC(=O)NC(=O)CN1CCN(S(=O)(=O)/C=C/c2ccccc2)CC1 | 9% | 27% | ? | -14% | -9%
CC(C)(C)OC(=O)C[C@@H]1C/C=C\C[C@H](CC(=O)NCCO)C(=O)N[C@@H](c2ccccc2)COC1=O | 0% | . | -23% | -23% | .
CNC(=O)/C(=C\c1cccc(Oc2ccccc2)c1)NC(=O)c1ccccc1 | 0% | 0% | 3% | -23% | -15%
Cc1cc(N2CCN(c3nc(-c4ccccc4)cs3)CC2)c2ccccc2n1 | 4% | 0% | 23µM* | 21µM* | -1%
O=C(/C=C/Nc1ccc(F)cc1)c1ccc(Br)cc1 | 8% | ? | 17% | 0% | 5%
Cc1cc(C)n2nc(C(=O)N/N=C/c3c4ccccc4cc4ccccc34)nc2n1 | . | 18µM* | 23µM* | 21µM* | 35µM*
O=C1OC(c2ccco2)=N/C1=C\c1ccc(-c2cccc(C(F)(F)F)c2)o1 | -3% | ? | ? | 23µM* | 14%
COc1ccc2c(CNCCc3cccs3)c(C(=O)O)n(Cc3ccc(F)cc3Cl)c2c1 | 10% | . | 8.2µM* | 6.5µM* | .
O=C(CCNC(=O)c1ccccc1Cl)Nc1nc(-c2ccccc2Cl)cs1 | 5% | 14% | ? | 18µM* | ?
CCc1cc(-c2nnn(CCC3COCCO3)c2C(C)(C)O)ccc1-c1cn(CCc2c[nH]c3ccccc23)nn1 (stereo not given) | . | . | 21µM* | 12µM* | .
COC(=O)NNC(=O)c1ccccc1C | 0% | 3% | 6% | -1% | -5%
COc1ccc2c(c1[N+](=O)[O-])CCC/C2=N/OC(=O)c1cccc2ccccc12 | -1% | 14µM* | ? | ? | -23%
C/C(=N\NC(=O)c1ccccc1F)c1ccc(C#N)cc1 | -5% | -17% | -1% | -11% | 15%
C=Cc1ccccn1 | 12% | -3% | . | . | 7%
Cc1ccc(-c2cccc(-c3cc(=O)oc4ccc(C(C)(C)C)cc34)c2)cc1 | 0%[56.1 µM] | -1% | ? | 23µM* | 2%
CC(=O)N(O)c1ccc(/C=C2\C=Cc3ccccc32)cc1 | . | . | 1.4µM* | 3.2µM* | .
COc1ccc(/C=C2/SC(=S)N(CCCC(=O)Nc3ccc(O)cc3)C2=O)cc1 | . | 1.4µM* | ? | ? | 0.28µM*
CCS(CC)=NS(=O)(=O)c1ccc(NC(C)=O)cc1 | 5% | -2% | 11% | -3% | 0%
Cc1nc2ccc(NS(=O)(=O)c3ccc(C)c(C)c3)cc2s1 | 4% | ? | 15µM* | 10µM* | ?
COc1ccc(C2=NOC(C)(c3nnc(-c4ccc(Cl)cc4)o3)C2)cc1 (stereo not given) | . | . | -4% | -17% | .
COc1ccccc1NNC(=O)c1cc(C(C)(C)C)nn1Cc1ccccc1 | -1% | -5% | 1% | 23µM* | ?
Cc1[nH]n(-c2ccccc2)c(=O)c1/C=N/N1C(=O)c2ccc3c4c(ccc(c24)C1=O)CC3 | 10% | ? | ? | 18µM* | 10µM*

Compound activity: PubChem BioAssay, National Center for Advancing Translational Sciences (NCATS)
